Sampled rows, rich in hits. Any-hit rate of the full collection: about 11%.
AMA1 RON2 block: inhibitors of Plasmodium falciparum AMA1-RON2 interaction; Potency, µM (doses to about 58.2 µM), for inactives: at the highest dose activity change, negative = inhibition, hits mostly inhibitors; AlphaScreen AMA1-biotinylated RON2 peptide binding; actives 0.2% (n = 360,000);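 also: 0% = vehicle wells and -100% = peptide control; nearly all actives have a fitted effect of over 45% in size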
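AMA1 (3D7) with his tag at 25 nM final met compounds first, then biotinylated RON2 peptide at 25 nM; detection used donor plus acceptor beads, 10 µg/mL apiece, read by AlphaScreen after 30 min at room temperature.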
AmpC inh no detg: blocks E. coli AmpC beta-lactamase in detergent-free assay; actives 0.52% (n = 330,000); AID 485341; Potency, µM (top dose mostly 57.1 µM), for inactives: at the highest dose activity change, negative = inhibition, usual class: inhibitors; AmpC nitrocefin hydrolysis, absorbance 480 nm, 0.0001% Triton; P00811;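 also: plate controls were no compound for no effect and no enzyme for full effect; nearly all actives have a fitted effect of over 20% in size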
Target sequence (P00811 whole entry, looked up): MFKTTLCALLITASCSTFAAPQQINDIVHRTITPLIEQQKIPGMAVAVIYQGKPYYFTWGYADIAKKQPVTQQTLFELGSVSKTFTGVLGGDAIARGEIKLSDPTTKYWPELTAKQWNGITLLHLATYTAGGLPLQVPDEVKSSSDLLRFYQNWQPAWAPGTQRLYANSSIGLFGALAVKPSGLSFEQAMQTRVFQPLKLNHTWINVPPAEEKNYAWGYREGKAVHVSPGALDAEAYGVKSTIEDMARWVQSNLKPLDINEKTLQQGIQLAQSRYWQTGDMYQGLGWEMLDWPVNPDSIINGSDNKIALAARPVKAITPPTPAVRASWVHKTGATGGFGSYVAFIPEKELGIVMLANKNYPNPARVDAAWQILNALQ
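20 mM phosphate pH 7.0 + 0.01% (detergent screen) or 0.0001% Triton X-100; 5.3 nM AmpC reagent; cpd preinc 15 min RT; nitrocefin (800 uM stock) to start; A480 q20 s × 4 min; Activity was normalised to no-enzyme and no-compound control wells.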
HCV inhibitor: inhibitors of hepatitis C virus infection; Huh7.5.1 HCVcc-Cre infection, luciferase reporter, 44 h; Potency, µM (doses to about 41.8 µM), inactives show at the top dose activity change, negative = inhibition, most hits filed as inhibitors; actives 3.4% (n = 340,000); AID 651820
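Cells seeded at 1,000/well and cultured 4 h, then compounds added followed by HCVcc-Cre virus (~0.5 moi). After 44 h further culture, luciferase substrate was added, plates held 15 min at room temperature, and luminescence read for 15 sec.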
AmpC detergent: inhibitors of E. coli AmpC beta-lactamase with detergent. P00811. AmpC hydrolysis of nitrocefin, absorbance 480 nm, 0.01% Triton. actives 0.041% (n = 370,000). Potency, µM (series often up to 114 µM), inactives show top-dose activity change, negative = inhibition, hits mostly inhibitors. AID 485294;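 also: 0% = no-compound wells and -100% = no-enzyme wells; nearly all actives have a fitted effect of over 25% in size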
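AmpC (5.3 nM in the dispensed reagent) in 20 mM phosphate pH 7.0 with 0.01% (detergent screen) or 0.0001% Triton X-100 was preincubated with compounds for 15 min at room temperature. Nitrocefin was then added from an 800 uM solution, and hydrolysis was followed at 480 nm.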
Pf growth 96h: P. falciparum growth inhibition at 96 hour, primary screen for plastid delayed-death inhibitors. actives 6.9% (n = 320,000). P. falciparum luciferase reporter growth, 96 h. Potency, µM (series often up to 28.7 µM), for the others: at the top dose activity change, negative = inhibition, actives largely listed as inhibitors. AID 504834
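Two-generation exposure (96 h) targets delayed-death phenotype. Reporter parasites carrying integrated firefly luciferase, in red cells at 2% hematocrit and 0.05% parasitemia final, kept at 37 C, 5% CO2; luminescence loss indicates inhibition.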
Pf growth 48h: P. falciparum growth inhibition at 48 hours (one generation); actives 5.9% (n = 310,000); Potency, µM (series often up to 28.7 µM), for the others: at the highest dose activity change, negative = inhibition, hits mostly inhibitors; P. falciparum luciferase growth in erythrocytes, 48 h
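Erythrocytes infected with P. falciparum carrying an integrated firefly luciferase reporter (2% hematocrit, 0.1% parasitemia final) were exposed to compounds in RPMI 1640 with 0.5% Albumax at 37 C, 5% CO2. Growth inhibition was scored as reduced luminescence.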
* marks the source's active call; other numbers are inactive results; ? = inconclusive; . = no result given; [ ] = another dose, or the depositor's remark. Calls follow the shape of the dose curve; as a rule, active = well fitted curve in the direction sought with a large enough effect; inconclusive = small, poorly fitted or top-dose-only effect, or another doubt; inactive = no such curve, though single readings can be large; an effect the other way counts as inactive or inconclusive. Unless noted, % is scaled to controls: 0 for no effect and ±100 for the full control effect; potency is read from the fitted curve at half-maximal effect.

SMILES	AMA1 RON2 block	AmpC inh no detg	HCV inhibitor	AmpC detergent	Pf growth 96h	Pf growth 48h
CCN(CC)C(=O)CSc1nc2c(sc(=S)n2-c2ccccc2)c(=O)n1-c1ccccc1OC	-17%	128%	?	2%	0%	8.3µM*
O=C1/C(=C/c2cccs2)CCC/C1=C\c1cccs1	11µM*	-25%	-19%	-1%	307%	177%
FCCCOc1ccc(-c2ccnc(-c3ccccc3)n2)cc1	54%	16%	?	-12%	0%	25%
Cc1noc2nc(-c3cccs3)cc(-c3nnc4n3CCCCC4)c12	.	-8%	.	?	12µM*	16%
Cc1cccc(CN2CCN(Cc3ccc(Cl)cc3)CC2)c1	?	6%	6.3µM*	?	?	.
Cc1cc(C(=O)O)ccc1N=Cc1c(O)ccc2ccccc12	20%	-22%	-17%	?	12µM*	49%
O=[N+]([O-])c1ccc(COc2ccccc2/C=N/O)cc1	-1%	-15%	?	-4%	60%	69%
CC(C)COc1ccc(C(=O)Nc2ccccc2[N+](=O)[O-])cc1	-2%	-16%	4%	-11%	10µM*	120%
CCOC(=O)c1c(N)sc2c1CCN(CCc1ccccc1)C2	0%	-10%	-6%	?	175%	0%
CCOC(=O)CSc1nc2ccsc2c(=O)n1C1CCN(C(=O)OCC)CC1	19%	59%	-9%	-1%	?	?
CN(C(=O)CSc1nc2ccc(NC(=O)c3cccc(F)c3)cc2s1)c1ccccc1	.	.	.	-1%	.	.
CN(C(=O)C1CCN(S(=O)(=O)c2cccs2)CC1)C1CCCCC1	4%	4%	21%	?	1.7µM*	-16%
S=C(NC1CCCC1)N1CCOCC1	-10%	-9%	7%	?	31%	3%
Cc1ccc2oc(=O)cc(CN3CCN(C/C=C/c4ccccc4)CC3)c2c1	-1%	17%	10µM*	6%	8.3µM*	?
CC/C(=C\C=C\[C@@H]1C=C[C@@H]2CCC[C@H]2[C@@H]1C(=O)c1ccc[nH]1)[C@@H]1O[C@@H]([C@@H](C)C(=O)O)CC[C@@H]1C	-23%	1%	?	-3%	?	2.6µM*
CCn1c(CCC(=O)N(C)CC(=O)Nc2cccc(F)c2)nc2cc(S(=O)(=O)N(C)C)ccc21	-12%	61%	16%	?	?	?
CCOc1ccc(S(=O)(=O)N2CCCCC2)cc1NC(=O)C1COc2ccccc2O1 (centres undefined)	-5%	-10%	10µM*	8%	?	6.6µM*
CCOc1ccc(-n2c(=O)c3c(C)c(C)sc3n(Cc3ccccc3C)c2=O)cc1	.	.	.	20%	.	.
